Measurements taken from PubChem BioAssay (Tox21).
Records with an inconclusive call do not appear. Active and inactive are the calls of the source. Unless noted, calls follow the shape of the dose curve; as a rule, active = well fitted curve in the direction sought with a large enough effect in the repeat runs; inconclusive = weak or mixed curves; inactive = no such curve, though single readings can be large; an effect the other way counts as inactive or inconclusive.

Columns and labels:
[1] = molecular target: Luciferin 4-monooxygenase (Photinus pyralis) (UniProt P08659); assay: qHTS assay to identify small molecule inhibitors of firefly luciferase (AID 1224835); also: nearly all actives have a fitted effect of over 25% in size
Luciferin 4-monooxygenase (Photinus pyralis), sequence (P08659 whole entry, looked up): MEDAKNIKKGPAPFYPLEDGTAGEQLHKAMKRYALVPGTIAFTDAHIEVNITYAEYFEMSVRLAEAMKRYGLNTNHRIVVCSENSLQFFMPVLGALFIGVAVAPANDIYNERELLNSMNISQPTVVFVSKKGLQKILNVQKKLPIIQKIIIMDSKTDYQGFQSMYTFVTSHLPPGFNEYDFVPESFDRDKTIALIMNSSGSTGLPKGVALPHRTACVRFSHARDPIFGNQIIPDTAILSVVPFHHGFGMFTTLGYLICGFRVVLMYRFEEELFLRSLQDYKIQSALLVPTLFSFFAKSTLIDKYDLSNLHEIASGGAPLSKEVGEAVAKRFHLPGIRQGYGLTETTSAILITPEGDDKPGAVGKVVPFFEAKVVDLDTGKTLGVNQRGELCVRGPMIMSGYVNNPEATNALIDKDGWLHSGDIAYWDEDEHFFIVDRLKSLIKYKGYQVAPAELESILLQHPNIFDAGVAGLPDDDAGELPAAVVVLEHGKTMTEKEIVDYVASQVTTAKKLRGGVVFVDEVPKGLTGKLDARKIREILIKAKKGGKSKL
Method in brief: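 Biochemical qHTS: compounds run as interplate titrations against purified firefly enzyme, with D-luciferin and ATP each at its KM concentration. Light output recorded by CCD imaging.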

[2] = qHTS assay to identify small molecule agonists of the constitutive androstane receptor (CAR) signaling pathway - cell viability counter screen (AID 1224836); also: nearly all actives have a fitted effect of over 45% in size
Method in brief: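 Double-stable HepG2 hepatoma cells (hCAR plus CYP2B6-2.2kb) are treated for 23 h at 37 C with test compounds in 15-point concentration series. PK11195 at 0.75 uM final is co-added. Cell viability is quantified by CellTiter-Fluor.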

[3] = qHTS assay to identify small molecule antagonists of the constitutive androstane receptor (CAR) signaling pathway - cell viability counter screen (AID 1224837); also: nearly all actives have a fitted effect of over 45% in size
Method in brief: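 HepG2 cells stably expressing hCAR and a CYP2B6-2.2kb reporter were plated and pre-incubated 4 hr at 37 C/5% CO2, then given compounds at 15 concentrations plus 50 nM CITCO (final). After 23 hr, viability was read by CellTiter-Fluor fluorescence.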

[4] = molecular target: Nuclear receptor subfamily 1 group I member 3 (Homo sapiens) (UniProt Q14994); assay: qHTS assay to identify small molecule antagonists of the constitutive androstane receptor (CAR) signaling pathway (AID 1224838); also: nearly all actives have a fitted effect of over 40% in size
Nuclear receptor subfamily 1 group I member 3 (Homo sapiens), sequence (Q14994 whole entry, looked up): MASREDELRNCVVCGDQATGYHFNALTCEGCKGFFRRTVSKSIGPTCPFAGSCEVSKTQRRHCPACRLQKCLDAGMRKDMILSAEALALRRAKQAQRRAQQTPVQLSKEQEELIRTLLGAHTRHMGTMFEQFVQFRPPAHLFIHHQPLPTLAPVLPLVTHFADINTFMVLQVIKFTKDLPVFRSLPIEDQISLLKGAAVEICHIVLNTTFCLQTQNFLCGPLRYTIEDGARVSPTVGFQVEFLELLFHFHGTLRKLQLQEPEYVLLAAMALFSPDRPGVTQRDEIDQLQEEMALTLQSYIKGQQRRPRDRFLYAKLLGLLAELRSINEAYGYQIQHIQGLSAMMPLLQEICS
Method in brief: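 HepG2 cells stably co-transfected with hCAR and a CYP2B6-2.2kb luciferase reporter were seeded 4 h before compound addition at 15 concentrations. Cells were stimulated with 50 nM CITCO (final) for 24 h at 37 C; luciferase luminescence was then read.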

[5] = molecular target: Nuclear receptor subfamily 1 group I member 3 (Homo sapiens) (UniProt Q14994); assay: qHTS assay to identify small molecule agonists of the constitutive androstane receptor (CAR) signaling pathway (AID 1224839); also: nearly all actives have a fitted effect of over 15% in size
Method in brief: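 Readout: firefly luciferase luminescence via ONE-Glo. System: HepG2 double-stable for hCAR and CYP2B6-2.2kb. Conditions: 15-point compound titration, PK11195 at 0.75 uM final, 24 h incubation.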

[6] = qHTS assay to identify small molecule antagonists of the estrogen related receptor signaling pathway with the pleiotropic PPARgamma coactivator (PGC) from Tox21 10K library - cell viability counter screen (AID 1224840; active = well fitted cell-killing curve with a large enough effect in the repeat runs, not every such curve was filed as active; also: nearly all actives have a fitted effect of over 40% in size)
Method in brief: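 PGC/ERR cells were seeded at 2,000 cells/well and left 6 hours at 37 C/5% CO2 before pin-tool addition of compounds in DMSO. After 17.5 hours at 37 C, CellTiter-Fluor was added and fluorescence read 30 minutes later.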

[7] = qHTS assay to identify small molecule antagonists of the estrogen related receptor signaling pathway with the pleiotropic PPARgamma coactivator (PGC) from Tox21 10K library (AID 1224841; call rule not given here; also: actives are mostly falling curves and most rising ones were filed inactive; nearly all actives have a fitted effect of over 50% in size)
Method in brief: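 PGC/ERR reporter cells were seeded at 2,000 cells/well and held 6 hours at 37 C/5% CO2 before pin-tool addition of compounds in DMSO. After 18 hours at 37 C, One-Glo was added and luminescence read after 30 minutes at room temperature.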

[8] = qHTS assay to identify small molecule agonists of the estrogen related receptor signaling pathway with the pleiotropic PPARgamma coactivator (PGC) from Tox21 10K library (AID 1224842); also: nearly all actives have a fitted effect of over 15% in size
Method in brief: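 PGC/ERR reporter cell line, 2,000 cells per well, incubated 6 h at 37 C before 23 nL compound in DMSO was added. After 18 h at 37 C, One-Glo luminescence read following 30 min at room temperature.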

[9] = molecular target: Thyrotropin receptor (Homo sapiens) (UniProt P16473); assay: qHTS assay to identify small molecule agonists of the thyroid stimulating hormone receptor (TSHR) signaling pathway (AID 1224843; calls by dose curve; also: nearly all actives have a fitted effect of over 45% in size)
Thyrotropin receptor (Homo sapiens), sequence (P16473 whole entry, looked up): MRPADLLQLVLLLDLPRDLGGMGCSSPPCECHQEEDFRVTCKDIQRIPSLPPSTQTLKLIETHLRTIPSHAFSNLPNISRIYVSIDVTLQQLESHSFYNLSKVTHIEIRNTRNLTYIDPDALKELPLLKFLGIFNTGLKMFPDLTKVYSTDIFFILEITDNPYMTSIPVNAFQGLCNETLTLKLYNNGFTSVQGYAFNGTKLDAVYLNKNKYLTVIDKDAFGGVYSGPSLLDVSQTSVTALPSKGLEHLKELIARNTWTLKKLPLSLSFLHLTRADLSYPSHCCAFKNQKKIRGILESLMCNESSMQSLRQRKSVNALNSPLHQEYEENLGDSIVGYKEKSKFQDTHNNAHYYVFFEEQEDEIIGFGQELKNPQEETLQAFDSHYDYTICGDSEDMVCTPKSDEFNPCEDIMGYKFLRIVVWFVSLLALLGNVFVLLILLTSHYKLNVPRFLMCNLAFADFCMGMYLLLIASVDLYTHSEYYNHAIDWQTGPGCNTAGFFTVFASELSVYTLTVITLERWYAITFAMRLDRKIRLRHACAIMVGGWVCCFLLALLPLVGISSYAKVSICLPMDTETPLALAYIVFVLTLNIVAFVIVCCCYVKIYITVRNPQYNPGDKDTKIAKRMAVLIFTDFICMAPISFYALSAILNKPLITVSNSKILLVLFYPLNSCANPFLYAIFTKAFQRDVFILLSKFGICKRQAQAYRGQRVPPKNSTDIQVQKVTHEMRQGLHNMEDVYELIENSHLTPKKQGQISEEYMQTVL
Method in brief: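 Steps: seed 800 TSHR-HEK293 cells per well; add test compound and hold 30 min at ambient temperature; dispense cAMP-d2 then anti-cAMP cryptate; incubate 1 h at ambient; measure fluorescence intensity.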

Measured: Potency
Potency is read from the fitted curve at half-maximal effect.

O=C(N[C@@H]1N=C(c2ccccc2F)c2cccc3c2N(CC3)C1=O)c1cc2ccccc2[nH]1
inactive: [2] | [3] | [4] | [6]
active: [1] 9.77 µM | [5] 2.98 µM

CCNS(=O)(=O)C(F)(F)C(F)(F)C(F)(F)C(F)(F)C(F)(F)C(F)(F)C(F)(F)C(F)(F)F
not listed: [9]
inactive: all other assays above

C[C@]12CC[C@H]3[C@@H](CCC4=CC(=O)CC[C@@H]43)[C@@H]1CC[C@@H]2OC(=O)CCc1ccco1
not listed: [7] | [8] | [9]
inactive: all other assays above

Cc1cc(C2CC2)nc(Nc2ccccc2)n1
inactive: [2] | [3] | [4] | [7]
active: [1] 39.9 µM | [5] 54.5 µM

CC#C[C@]1(O)CC[C@H]2[C@@H]3C[C@H](C)C4=CC(=O)CC[C@]4(C)[C@H]3CC[C@@]21C
not listed: [4] | [7] | [8]
inactive: all other assays above

N#Cc1sc2c(=O)c3ccccc3c(=O)c=2sc1C#N
inactive: [8]
active: [1] 4.48 µM | [2] 8.63 µM | [3] 6.11 µM | [5] 2.17 µM | [6] 48.6 µM

COC(=O)C(C)N(C(=O)c1ccco1)c1c(C)cccc1C (stereo not given)
active: [5] 15.3 µM
not listed: [9]
inactive: all other assays above

CCOP(=O)(OCC)Oc1nc(Cl)c(Cl)cc1Cl
not listed: [7] | [8] | [9]
inactive: all other assays above

c1ccc(Nc2ccc(Nc3ccccc3)cc2)cc1
active: [1] 28.1 µM | [5] 24.2 µM
not listed: [8] | [9]
inactive: all other assays above

O=[N+]([O-])c1ccc(CCl)cc1
not listed: [4] | [7] | [9]
inactive: all other assays above

CC[C@H](C)[C@H]1O[C@]2(C=C[C@@H]1C)C[C@@H]1C[C@@H](C/C=C(\C)[C@@H](O[C@H]3C[C@H](OC)[C@@H](O[C@H]4C[C@H](OC)[C@@H](NC)[C@H](C)O4)[C@H](C)O3)[C@@H](C)/C=C/C=C3\CO[C@@H]4[C@H](O)C(C)=C[C@@H](C(=O)O1)[C@]34O)O2
inactive: [1] | [5]
active: [2] 12.2 µM | [3] 9.69 µM | [4] 13.7 µM | [6] 6.86 µM

CCOP(=S)(NC(C)C)Oc1ccccc1C(=O)OC(C)C (stereo not given)
active: [5] 7.7 µM | [7] 30.6 µM
not listed: [4] | [6]
inactive: all other assays above

CSC(C)(C)/C=N/O
not listed: [7] | [8]
inactive: all other assays above

O=C(Nc1ccc(F)cc1F)c1cccnc1Oc1cccc(C(F)(F)F)c1
active: [9] 37.8 µM
inactive: [1] | [2] | [3] | [6] | [7]

CCCCCON=O
active: [7] 30.7 µM
inactive: all other assays above

C[C@H]1[C@H](c2ccc(Cl)cc2)SC(=O)N1C(=O)NC1CCCCC1
active: [5] 54.5 µM | [7] 61.1 µM
inactive: all other assays above

CCCCCCC[CH2][Sn]([Cl])([Cl])[CH2]CCCCCCC
active: [7] 27.3 µM
not listed: [6]
inactive: all other assays above

O=P(Cl)(Cl)Cl
not listed: [7] | [8]
inactive: all other assays above

COc1nc(C)nc(NC(=O)NS(=O)(=O)c2ccccc2Cl)n1
inactive: all assays above

Nc1ccc(N=Nc2ccccc2)cc1
inactive: [4] | [7]
active: [1] 2.24 µM | [5] 30.6 µM | [6] 24.3 µM | [8] 3.06 µM

COC(=O)c1cc(Oc2ccc(Cl)cc2Cl)ccc1[N+](=O)[O-]
inactive: [1] | [2] | [4] | [6] | [9]

COP(=O)(OC)Oc1ccc([N+](=O)[O-])cc1
inactive: [1] | [4] | [5] | [8]
active: [7] 21.7 µM

N#CCCl
not listed: [3] | [7] | [8]
inactive: all other assays above

CN1CCc2cc3c(cc2C1O)OCO3 (stereo not given)
inactive: [1] | [4] | [5] | [7] | [8]
